In the library only some 8.1% were active in any assay of this set; here they are far more common.
KB-V1 MDR tox = qHTS assay for MDR1-selective chemotherapeutics: Primary screen using the drug-selected MDR subline cells KB-V1. KB-V1 MDR cells viability, CellTiter-Glo, 72 h. Potency, µM (highest dose often 46.1 µM), most hits filed as cytotoxic. 3.4% of 400,000 active; further: on the % scale 0 is the no-effect control and ±100 the full control effect; nearly all actives have a fitted effect of over 60% in size
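Following 72 h at 37 degrees C with compound, KB-V1 cell viability was read by CellTiter-Glo luminescence, medium being phenol-red-free DMEM plus 10% FBS; concentration-response parameters came from normalized, curve-fitted qHTS data.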
MCF10A rerep = A quantitative high throughput screen for small molecules that induce DNA re-replication in MCF 10a normal breast cells. MCF 10A DNA re-replication, Hoechst nuclear intensity, 48 h. Potency, µM (highest dose often 46.1 µM), without a hit: at the top dose activity, positive = re-replication, usual class: activators. 2.9% of 350,000 active. AID 624296, 2012; further: % of control where 0% means no effect; nearly all actives have a fitted effect of over 50% in size
KB-3-1 cytotox = qHTS assay for MDR1-selective chemotherapeutics: Primary screen using the parental adenocarcinoma cell KB-3-1 | KB-3-1 viability, CellTiter-Glo ATP luminescence, 72 h | Potency, µM (series often up to 46.1 µM), usual class: cytotoxic | 1.4% of 400,000 active; further: on the % scale 0 is the no-effect control and ±100 the full control effect; nearly all actives have a fitted effect of over 60% in size
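Cells are dispensed, compounds pinned in, plates held at 37 °C for 72 h, then CellTiter-Glo is added and luminescence read after 10 minutes. Cell line: parental KB-3-1 in phenol-red-free DMEM, 10% FBS.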
ELG1 DNA repair = qHTS screen for small molecules that inhibit ELG1-dependent DNA repair in human embryonic kidney (HEK293T) cells expressing luciferase-tagged ELG1; HEK293T ELG1-luciferase reporter, luminescence, 16 h; DNA damage induced by 5-fluorouridine; Potency, µM (top dose mostly 46.1 µM), without a hit: top-dose activity change, negative = inhibition, usual class: inhibitors; 2.3% of 330,000 active; further: on the % scale 0 is the no-effect control and ±100 the full control effect; nearly all actives have a fitted effect of over 55% in size
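Step one: seed 2,000 cells per well. Step two: pin-transfer compound or DMSO alongside 5-fluorouridine. Step three: incubate 16 hr, 37 °C, 5% CO2. Step four: add ONE-Glo, wait 30 min, read luminescence.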
SW480 rereplic = A quantitative high throughput screen for small molecules that induce DNA re-replication in SW480 colon adenocarcinoma cells. SW480 DNA re-replication, Hoechst DNA content imaging, 48 h. Potency, µM (titrated, usually from 46.1 µM), for inactives: top-dose re-replication activation, actives largely listed as activators. 1.8% of 340,000 active. AID 624297, 2012; further: % of control where 0% means no effect; nearly all actives have a fitted effect of over 55% in size
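Treated cells incubate 48 hr (37 C, 5% CO2), are stained 40 min with Hoechst, and nuclear fluorescence is enumerated; a rise in nuclei with high DNA signal marks re-replication.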
* marks the source's active call; other numbers are inactive results; i = inactive; ? = inconclusive; / = no result given; [ ] = dose if it differs, or a comment. The call rests on the fitted dose curve; in most records, active means well fitted curve in the direction sought with a large enough effect; inconclusive means small, poorly fitted or top-dose-only effect, or another doubt; inactive means no such curve, though single readings can be large; an effect the other way counts as inactive or inconclusive. Potency means the concentration at half of the fitted maximal effect.

SMILES	KB-V1 MDR tox	MCF10A rerep	KB-3-1 cytotox	ELG1 DNA repair	SW480 rereplic
COc1cccc(C2C(C(=O)c3cccs3)=C(O)C(=O)N2CCN2CCOCC2)c1 (stereo not drawn)	i	-1%	i	9%	14%
CCCSC(=S)c1c(C)[nH]n(-c2ccccc2)c1=O	?	17%	?	13µM*	?
CCOC(=O)c1c2c(n(C)c1C)C(=O)C(=O)c1ccc(Br)cc1-2	3.3µM*	2.1µM*	3.7µM*	/	2.6µM*
O=C(CCNC(=O)c1ccco1)NCCc1c[nH]c2ccccc12	i	-1%	i	-3%	3%
Cc1nc(-c2ccccc2)sc1-c1ccc(SCC(=O)Nc2ccc(F)cc2F)nn1	i	/	i	/	/
Cc1nc(CC(=O)c2ccc(O)cc2O)cs1	i	-190%[0.0737 µM]	i	?	-3%
O=C(Cc1ccccc1)NC(NCCCN1CCOCC1)(C(F)(F)F)C(F)(F)F	i	15%	i	-1%	-5%
COc1ccc(-c2cc(C(=O)Oc3ccc([N+](=O)[O-])cc3)c3ccccc3n2)cc1	i	18µM*	i	?	?
Cc1ccc(CC(=O)Nc2nncs2)cc1	i	-1%	i	12%	-17%
CCN(C(=O)c1ccco1)c1nc(CC(=O)Nc2ccc(Cl)cc2)cs1	16µM*	12µM*	i	?	12µM*
COc1ccc(N2C(=O)c3ccccc3C2=O)cc1	i	11%	i	13%	-1%
c1ccc(C(c2nnnn2Cc2ccco2)N2CCN(c3nc4ccccc4s3)CC2)cc1 (stereo not drawn)	?	21%	i	21µM*	-4%
CC(C)N1CC(COc2ccc(Br)cc2)OC1=O (stereo not drawn)	i	-1%	i	-2%	-11%
Cc1cc(N2CCN(S(=O)(=O)c3ccc(Cl)c(Cl)c3)CC2)c2ccccc2n1	?	?	21µM*	?	7%
Cc1ccc(OCC(=O)Nc2ccccc2N2CCOCC2)c(C)c1	i	20%	i	?	7%
O=C(NCc1cccnc1)/C(=C/c1ccc(-c2cccc(C(F)(F)F)c2)o1)NC(=O)c1ccccc1	16µM*	?	i	?	1%
COc1cccc(CNS(=O)(=O)c2ccc(S(=O)(=O)N3CCCC3)cc2)c1	i	-1%	i	1%	?
Cn1nc(C(F)(F)F)cc1C(=O)Nc1ccc(Cl)cc1	i	3%	i	-19%	-127%
Cn1c(=O)[nH]c(Nc2ccccc2)c([N+](=O)[O-])c1=O	i	16%	i	-3%	-144%
CC1Cc2ccccc2N1C(=O)COC(=O)c1c2c(nc3ccccc13)CCCCC2 (stereo not drawn)	9.2µM*	21µM*	?	13µM*	?
O=C1c2cccc3cccc(c23)C(=O)N1CC1CCN(S(=O)(=O)c2ccc(F)cc2)CC1	9.2µM*	22%	i	21µM*	14%
COc1ccc(CCn2c(C)cc(C(=O)CN3C(=O)C(=O)N(Cc4ccco4)C3=O)c2C)cc1	i	12%	5.8µM*	-23%	143%
COc1ccccc1Nc1nc(-c2c(C)[nH]c3ccccc23)cs1	i	5.8µM*	i	?	10µM*
COC(=O)N/N=C/c1ccc(-c2cc(Cl)cc(Cl)c2)o1	?	4%	?	7%	-1%
O=C(CCC1COc2ccccc2O1)Nc1ncccc1O (stereo not drawn)	i	10%	i	-2%	5%
SMILES	KB-V1 MDR tox	MCF10A rerep	KB-3-1 cytotox	ELG1 DNA repair	SW480 rereplic
Cc1cc(C)cc(-n2c(C)c3c(C)nnc(C)c3c2C)c1	?	10%	?	-19%	23µM*
O=C(Nc1cccc(S(=O)(=O)NCc2ccco2)c1)c1cc(-c2ccc(F)cc2)nc2ccccc12	?	14%	?	15µM*	?
Cc1ccc(S(=O)(=O)NCc2cn3ccccc3n2)c(C)c1	i	-2%	i	0%	-4%
Cc1noc(C)c1CSc1ccccc1C(=O)N1CCN(c2ccccc2)CC1	i	?	i	?	-5%[9.22 µM]
COc1cc(N=Nc2ccc(Br)cc2)cc(C=O)c1O	15µM*	/	?	/	/
COc1ccnc(N2CCN(c3cccc(C(F)(F)F)c3)CC2)c1C#N	i	21µM*	i	-9%	?
O=C(Nc1ccc(Cl)cc1)c1ccc(OCC2CCCO2)cc1 (stereo not drawn)	13µM*	0%	?	?	-9%
Cc1ccc(OCC(=O)Nc2ccc3c(c2)nc2n3CCOC2)cc1	i	6%	i	-4%	-11%
Cc1ccc(C)c(C(=O)c2ccccc2NC(=O)c2ccccn2)c1	?	7.3µM*	?	-18%	?
COc1cc(-c2nc3ccccn3c2/N=C/c2cc(OC)c(OC)c(OC)c2)ccc1O	i	3%	i	/	-5%
COc1ccc(-c2nc(CSCC(=O)NC3CCCc4ccccc43)c(C)o2)cc1 (stereo not drawn)	?	16µM*	i	?	15%
COc1ccc(-c2nnc(-c3cc4c(ccc5ccccc54)oc3=O)o2)cc1	i	?	i	-4%	0%
COc1ccc2nc(-c3ccccc3)[nH]c(=O)c2c1	i	-1%	i	/	-6%
Cc1ccc(-c2ocnc2C(=O)N2CCN(C(=O)c3cccs3)CC2)cc1	i	0%	i	-16%	-7%
COc1ccc(CCN2CCC(CNC(=O)c3cnn(-c4ccccc4)c3C3CCN(C(=O)OC(C)(C)C)CC3)CC2)cc1	?	/	16µM*	/	/
Cc1ccc(NC2=C/C(=N/S(=O)(=O)c3cccs3)c3ccccc3C2=O)cc1C	i	?	i	?	-5%
COc1ccc(N2CCN(CC(=O)c3ccccc3)CC2)cc1	i	6%	i	3%	2%
CCOC(=O)CC(=O)CSc1nc2c(sc(=S)n2-c2ccccc2)c(=O)[nH]1	i	16µM*	i	-3%	4%
Cc1ccccc1CSCC(=O)Nc1c(C)n(C)n(-c2ccccc2)c1=O	18µM*	2%	i	0%	-9%

Source: PubChem BioAssay (National Center for Advancing Translational Sciences (NCATS))
